Bioassay records from PubChem.
Granule exo inh: lytic granule exocytosis inhibition. TALL-104 LAMP-1 surface exposure, flow cytometry; cells stimulated with thapsigargin and PMA. inhibition, % at 10 µM. 0.66% of 360,000 active. AID 651702;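 active = inhibition above about 55%, limit read from the data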
VLA-4 inh: inhibition in a human VLA-4 binding assay; P13612; VLA-4 expressing cells, ligand binding flow cytometry; inhibition, % (about 7 µM as worked out from the volumes in the protocol); 0.2% of 330,000 active; in the data active = inhibition above about 50%
CaV13 FRET inh: Primary screen for inhibitors of IQ motif and Ca2+-dependent inactivation inhibitor domain binding in CACNA1D, Förster resonance energy transfer in living cells, …; 0.098% of 340,000 active; HEK cells, CFP/YFP FRET ICDI-IQ, plate reader, 10 min; percent FRET-ratio fall versus neutral wells; inhibition, % at 12.3 µM;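 active = mean replicate inhibition of at least 30% and at least 1% of replicates passing that level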;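 also: 0% = median of the neutral control wells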
ABCB6 inh MLPCN: human ABCB6 transporter inhibition; Q9NP58; 0.19% of 360,000 active; fluorescence ratio to DMSO, % at 10 µM; K562-ABCB6 porphyrin accumulation, flow cytometry, 1 h; active compounds read low; AID 602162;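 active = fluorescence ratio to DMSO below 75%, the collection mean minus 3 SD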;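 also: signal is porphyrin accumulated inside mitochondria; 100% equals median channel fluorescence of DMSO control wells; lower ratio means ABCB6 inhibition with less porphyrin fluorescence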
Exocytosis CP01: blocks lytic granule exocytosis; TALL-104 cells, LAMP-1 externalization, flow cytometry; stimulated with PMA plus thapsigargin; 11% of 1,500 active; AID 651954; shares compounds with Granule exo inh; inhibition, % at 10 µM; in the data active = inhibition above about 60%;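 also: 0% = stimulated vehicle wells and 100% = unstimulated wells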
Numbers without * were called inactive; . = no result shown. In the library only some 1.1% were active in any assay of this set; here they are far more common.

SMILES	Granule exo inh	VLA-4 inh	CaV13 FRET inh	ABCB6 inh MLPCN	Exocytosis CP01
Cc1cccc2c1-c1sc(C(=O)NCCCN3CCCC(C)C3)cc1CO2 (stereo not given)	85*	10	-4	97	-2
CC1=C(C(=O)N2CCCCCC2)CC(CC(=O)NCCCCc2ccccc2)C(=O)N1CCC1=CCCCC1 (stereo not given)	86*	.	-11	95	0
Cc1ccc(S(=O)(=O)N2CCN(C(=S)NCc3ccc4c(c3)OCO4)CC2)cc1	75*	3	-6	96	-4
Cc1c(C)n(-c2ccccc2)c2ncnc(NCCN(C)C)c12	65*	10	-4	98	-10
Cc1ccc(NC(=O)CSc2nc(=O)n(CCN3CCOCC3)c3c2CCCC3)cc1	1	11	-7	96	.
Cc1ccc(NC(=O)CSCC(=O)N(C)CCOc2ccc(Cl)cc2)cc1	0	.	-7	90	.
O=C1CN(S(=O)(=O)c2cc(Br)ccc2Br)CCN1	0	-6	-16	99	.
Cc1cc(NC(=O)CCc2c[nH]c3ccccc23)ccc1Nc1cccnc1	.	.	-11	.	.
COc1cccc(S(=O)(=O)N(C)C[C@@H]2Oc3ncc(Br)cc3C(=O)N([C@H](C)CO)C[C@@H]2C)c1	.	.	-6	.	.
Cc1ccc(C)c(CN2C(=O)CSc3ccc(C(=O)NCC(C)CN4CCC(C)CC4)cc32)c1 (stereo not given)	77*	5	-3	95	4
COc1ccccc1NC(=O)c1cc2c(CO)cnc(C)c2oc1=Nc1cccc(C(N)=O)c1	-3	-19	-3	101	.
c1ccc(CNc2c3ccccc3nc3ccccc23)cc1	61*	20	0	94	-4
CCOC(=O)N1CCN(c2nc3ccc(C(=O)c4ccccc4)cc3n3cnnc23)CC1	5	-9	5	99	.
Cc1cc(Oc2ccc(C#N)cc2)nc(NCc2ccccc2)n1	-1	3	-2	89	.
COc1ccccc1CNC(=O)c1cccc(-c2ccc(C)c3ccccc23)n1	.	.	-8	.	.
C(=C\c1nccc2c1[nH]c1ccccc12)/c1ccccc1	43	0	-28	87	.
COC(=O)C1=C(C)N(Cc2ccc(C(F)(F)F)cc2)C(=NCc2ccc3c(c2)OCO3)NC1c1ccccc1 (stereo not given)	.	.	-5	.	.
Cc1ccc2[nH]c3c(NCc4ccco4)ncnc3c2c1	0	0	-3	98	.
C=CCNC(=O)CSc1ncc2c(n1)-c1c(csc1SC)CC2	0	-5	-4	97	.
Cc1cc(C)c2nc(C)cc(N/N=C/c3ccc(O)cc3)c2c1	87*	-12	-5	99	101*
Cc1ccc(F)cc1C(=O)N1CCCCC1c1cc(C(=O)Nc2ccc(F)c(Cl)c2)no1 (stereo not given)	2	.	-6	98	.
O=C(COC(=O)c1ccc(F)cc1F)NCCNC(=O)COC(=O)c1ccc(F)cc1F	15	22	-6	94	.
Cc1[nH]nc2c1C(c1ccccc1)N(c1ccccc1)C2=O (stereo not given)	.	.	-2	.	.
CCN(Cc1ccc(OC)c(COC)c1)CC1CCCN(CCc2cccc(F)c2)C1 (stereo not given)	68*	-1	-5	100	-12
Cc1ccccc1CN1C(=O)c2ccccc2Sc2ccc(C(=O)NCCN3CCOCC3)cc21	-6	-3	-14	106	.
SMILES	Granule exo inh	VLA-4 inh	CaV13 FRET inh	ABCB6 inh MLPCN	Exocytosis CP01
COC(=O)C(Cc1c[nH]c2ccccc12)NC(=O)C(=O)c1c[nH]c2ccccc12 (stereo not given)	59*	-4	-18	98	-12
CCc1nc2ccc(C(=O)Nc3cc(-c4ccccc4)ccc3OC)cn2c1N(CC)CCN(C)C	60*	.	-5	100	48
CCOc1ccc(C(=O)CCN2CCCCCC2)cc1	101*	10	.	104	64*
Cc1cc(C)nc(N2C(=O)CC(C(=O)O)NC2=NCCc2c[nH]c3ccccc23)n1 (stereo not given)	-3	13	-8	98	.
Cc1cc(SCC(=O)NC2CCCCC2)nc2ccccc12	98*	19	-3	99	-14
CCOC(=O)c1c(-c2ccc(OC)cc2)oc2ccc(O)cc12	63*	-3	-4	95	-12
CC(OC(=O)c1cnccn1)C(=O)c1ccccc1 (stereo not given)	-3	6	-2	101	.
CCc1cc2cccc(C)c2nc1SCC(=O)NC1CCCC1	25	5	-4	100	.
Cc1ccc(-n2cc(-c3ccccc3)c3c(N4CCOCC4)ncnc32)cc1	4	.	-5	90	.
COc1ccc(C(=O)NCCN(C)C)c2nc3ccccc3cc12	73*	.	-9	97	-13
COc1ccc(CNC(=O)C2CCN(C(=O)c3csc(Nc4ccc(C)cc4)n3)CC2)cc1	58*	0	-5	92	-3
CCOc1ccc(N(CC(=O)NCCSc2ccccn2)S(=O)(=O)c2ccc(Cl)cc2)cc1	57*	2	-3	98	-5
COCCCNC(=S)N1CCN(c2nc(C)nc3sc4c(c23)CCCC4)CC1	66*	4	-20	96	-3
CCc1ccc(NCc2ccc(OC)c(Cn3ccnc3)c2)cc1	58*	1	-3	95	-13
Fc1cccc(Cl)c1C1Nc2cccc3cccc(c23)N1	31	2	-2	112	.
COc1ccc(CCNCc2ccc(OCc3ccccc3)cc2)cc1	85*	11	-4	98	57
O=C(Cc1cccs1)N(Cc1ccco1)C1(C(=O)NC2CCCCC2)CCCCC1	32	12	.	112	.
CCC(=C(c1ccc(OC)cc1)c1ccc(OC)cc1)c1cn(CC(O)CN2CCN(C)CC2)c2ccccc12 (stereo not given)	89*	22	-6	96	83*
Cc1cc(C)c(CN2CCN(CCCn3cnc(C(=O)Nc4ccc(C)c(C)c4)n3)CC2)c(C)c1	57*	.	-9	97	15
Cc1cccc(CN2CCc3c([nH]c4ccccc34)C2CC(C)C)n1 (stereo not given)	63*	-3	-6	99	-3
Cc1cc(C)c(C)c(S(=O)(=O)Nc2ccc(OCC(=O)O)cc2)c1C	-8	7	-2	95	.
Oc1ccccc1-c1nc(NCc2ccco2)c2ccccc2n1	1	-9	-9	95	.
CC(C)(C)C(=O)NCC12C=CC(O1)C1C(=O)N(c3ccccc3)C(=O)C12 (stereo not given)	64*	8	-8	76	1
Nc1nc2c(ncn2[C@@H]2O[C@H](C(=O)N[C@H](Cc3ccccc3)C(=O)NC3CCCCC3)[C@@H](O)[C@H]2O)c(=O)[nH]1	.	.	-9	.	.
CC(C)=CCCC1=CC[C@H]2[C@@H](C1)C(C(C)C)=CC(=O)[C@@]2(C)O	.	.	-10	.	.
Cc1cc(S(=O)(=O)NC(=O)[C@H]2O[C@@H](n3ccc(=O)[nH]c3=O)[C@H](O)[C@@H]2O)ccc1Br	.	.	-4	.	.
CCOc1cccc(CN2CCCC(C(=O)c3cc(Cl)ccc3OC)C2)c1O (stereo not given)	80*	4	-20	100	-9
